Out of some 48,000 compounds screened, about 13,000 (27%) showed an effect of 50% or more. The list shows a part of the results.

The assay deals with Wolbachia pipientis. Kind of assay: Anti-Wolbachia Cell-Based Screen. The class given is functional. The arrangement: scale not given: in the data most compounds retested in dose-response had high values. The following applies: 5 µM.
Consider `CCc1cccc(NC(=O)CCC(=O)N(C)Cc2nc(C)c[nH]2)c1`, for which the “Percent Effect” value came out at -13.69%. On to `COCCN1CCc2cc(C(=O)NC(C)C)c(NCC3CC3)nc2CC1.O=C(O)C(F)(F)F.O=C(O)C(F)(F)F`, for which the “Percent Effect” value was 103.7%.

For `Cc1nc(CN(C)C(=O)CNC(=O)c2ccc(C#N)cc2)cs1`, the “Percent Effect” value is 6.778%. As for `CS(=O)(=O)N1CCC2(CCN(Cc3nccs3)CC2)CC1.O=C(O)C(F)(F)F`, the “Percent Effect” value is reported as 12.17%.

With `CCOc1ccc(Cl)c(C(=O)N2CCN(CC(O)CC)CC2)n1` (stereo unspecified), the “Percent Effect” value is on record as 92.51%.

For `Cc1nsc(NC(=O)NC2CCCOC2)n1` (stereo unspecified), the “Percent Effect” value amounted to -39.42%. Regarding `Cn1nnc2c1CCN(C(=O)CC1CC1)C2COCCN1CCCC1` (stereo unspecified), the “Percent Effect” value was -8.962%. For `CC(C)c1cc(NC(=O)CN2CCc3nn(C)c(=O)cc3C2)on1`, the “Percent Effect” value is recorded as -16.14%. Turning to `CC(=O)N1CCN(C(=O)c2cnc(OC(C)C)c(Cl)c2)CC1`, the “Percent Effect” value is given as -40.95%. Under `CC(C)C1CN(C(=O)c2ccc(N3CCCC3)nc2)CCS1` (stereo unspecified) stands -8.119%; under `Cc1nc(CN2CCC3(CC2)NC(=O)CC3c2cccnc2)cs1` (stereo unspecified), 101%. On to `Cn1cc(NC(=O)c2cccc(C(F)(F)F)c2)c(=O)n(C)c1=O`, for which the “Percent Effect” value was found to be -3.646%. Consider `Nc1nc2c(c(NCc3nc(-c4ccncc4)n[nH]3)n1)CCCC2`, for which the “Percent Effect” value is reported as -1.758%. As for `O=C(c1ccnnc1)N1CCCn2nnc(COCC3CC3)c2C1`, the figure is -17.91%; as for `CCC1(CO)CCCN(Cc2nccn2Cc2ccccc2)C1` (stereo unspecified), 7.742%; as for `CC1(C)COCCN1C(=O)CCc1nc(-c2ccncc2)no1`, 14.72%. Consider `Cc1cc(C)cc(CN2CCN(Cc3ccc4nonc4c3)CC2=O)c1`, for which the “Percent Effect” value worked out at -1.635%. As for `COC(=O)CC1c2cccnc2C(=O)N1Cc1ccccc1` (stereo unspecified), the figure is 107.1%; as for `C[C@@H]1CN2C[C@H](O)CC2CN1Cc1ccc2nccnc2c1` (stereo partly specified), 113.8%; as for `O=S(=O)(NC1CCC2(CC1)OCCO2)c1cccc(Br)c1`, -35.45%. Take `Cc1cccc(C2CCCN(C(=O)CN3C(=O)CCNC3=O)C2)c1` (stereo unspecified): the “Percent Effect” value is on record as 2.396%. For `CCN1CCN(C2CCN(Cc3cc(C)on3)CC2)C1=O`, the “Percent Effect” value is reported as -12.89%. Under `Cc1ncsc1CCN(C)Cc1ccc(CO)o1` stands -28.69%. Take `CN(C)S(=O)(=O)N1C[C@H]2CCC[C@@]2(COCC2CCOCC2)C1`: the “Percent Effect” value was -9.423%. As to `Cc1ncc2c(n1)CN(CC(=O)Nc1cccnc1)CC2`, the “Percent Effect” value amounted to 115.5%.

`CN1CCC2(CCN(C(=O)c3ccccc3)CC2)C1`: the “Percent Effect” value is -23.98%.
